Among the data in PubChem BioAssay (NCATS) are max response, outcome and Potency values, retold here.

For test [1], the system named is CRL-7250. Nature of the test: Cytotoxic Profiling of Annotated Libraries Using Quantitative High-Throughput Screening (AID 1296008). Further: potency means the concentration at half of the fitted maximal effect. On max response: on the % scale 0 is the no-effect control and ±100 the full control effect. The settings on record: Five cell lines viability, CellTiter-Glo ATP luminescence, 48-72 h; max response: stronger effect = lower value. The essentials:
(§1)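 Cytotoxicity was measured as CellTiter-Glo ATP luminescence, read after 10 min at room temperature. Compound treatment of the cells lasted 48 or 72 hr at 37 degrees Celsius in a qHTS format.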

Test [2] concerns HEK293. Described as above. The settings on record: Five cell lines viability, CellTiter-Glo ATP luminescence, 48-72 h; max response: stronger effect = lower value. A digest of the protocol: as §1
In general terms: In ATP-based viability assays light output follows the ATP content of the culture.

In test [3] the test system is HaCat. The description is as above. The settings on record: Five cell lines viability, CellTiter-Glo ATP luminescence, 48-72 h; max response: stronger effect = lower value. A digest of the protocol: as §1
The subject of test [4] is NIH3T3. The test is described as above. The settings on record: Five cell lines viability, CellTiter-Glo ATP luminescence, 48-72 h; max response: stronger effect = lower value. The essentials:
as §1

The test system of test [5] is HACAT. Kind of test: qHTS assay to identify novel small-molecules to repurpose for Merkel cell carcinoma treatment (AID 1296009). The settings on record: MCC and control cell lines, CellTiter-Glo viability, 72 h; at 44.8 µM (top of the series) unless noted. A digest of the protocol:
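72 hr, 37 degree celsius; NPC 8-pt / MIPE 11-pt dose response; compound pinned in DMSO; CellTiter-Glo, 10 min RT, luminescence; normalized to no-cell and DMSO controls.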
(In qHTS, concentration-response curves come from the screen itself.)

In test [6] the test system is ICS. Nature of the test: qHTS profiling for inhibitors of Plasmodium falciparum proliferation (AID 504749). Further: potency means the concentration at half of the fitted maximal effect. The following applies: P. falciparum in erythrocytes, SYBR Green DNA, 72 h; series mostly up to 28.7 µM. A digest of the protocol:
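Infected RBCs, 0.3% parasitemia/2.5% Hct final; cpd 72 h, 37 C, 5% CO2; lysis buffer with saponin/triton/SYBR Green I, o/n RT dark; FI 485/535; norm. to artemisinin (0.29 uM) and DMSO.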

In test [7] the test system is KB-3-1. Kind of test: Cytotoxic Profiling of Annotated Libraries Using Quantitative High-Throughput Screening (AID 1296008). Further: potency means the concentration at half of the fitted maximal effect. On max response: on the % scale 0 is the no-effect control and ±100 the full control effect. The following applies: Five cell lines viability, CellTiter-Glo ATP luminescence, 48-72 h; max response: stronger effect = lower value. The essentials: as §1

Results filed as inconclusive are left out. Values without a mark were called inactive. Activity calls are given as the source filed them. The call rests on the fitted dose curve; in most records, active means well fitted inhibition curve with a large enough effect; inconclusive means small, poorly fitted or top-dose-only effect; inactive means flat fitted curve, though single readings scatter.
Further: nearly all actives have a fitted effect of over 60% in size.

On to `CCCCCCCC(=O)[O-].CCCCCCCC(=O)[O-].[Zn+2]`, for which the max response in test [1] was -4.35%; in test [2], -2.75%; in test [4], 4.51%. Besides, the molecule was classed as inactive in test [3] and in test [5].
On to `Nc1ccc([N+](=O)[O-])c(C(F)(F)F)c1`, for which the results for the max response in test [1], in test [2] and in test [4] were 1.39%, 4.93% and 0.447%, respectively. Moreover, the call in test [3] and in test [5] was inactive.
As for `N[C@@H](Cn1ccc(=O)c(O)c1)C(=O)O`, the max response was -0.877% in test [1], -0.669% in test [2] and 0.301% in test [4]. Further, the call in test [3] was inactive. In addition, in test [5], the outcome was “inactive [at 4.96 µM]”.
On the same counts, the results for `O=C1Cc2cc(Cl)ccc2N1` are -11.6%, -3.82%, 3.19%, “inactive” and “inactive”.
Taken in the same sequence, the figures for `CN1Cc2cc(C(=O)N3CCC(C4CCNCC4)CC3)ccc2N[C@@H](CC(=O)O)C1=O` were -4.04%, -1.55%, 1.44%, “inactive” and “inactive”.
As to `NCC[C@H](O)C(=O)N[C@@H]1C[C@H](N)[C@@H](O[C@H]2O[C@H](CN)[C@@H](O)[C@H](O)[C@@H]2O)[C@H](O)[C@@H]1O[C@H]1O[C@H](CO)[C@@H](O)[C@H](N)[C@@H]1O`, the max response in test [1] was -2.25%; in test [2] it was -4.69%; in test [4], -2.83%. Further, the molecule was classed as inactive in test [3]. For the same molecule, in test [5], the outcome was “inactive [at 0.588 µM]”.
With `O=C(CCOCCOCCOCCOCCC(=O)Nc1c(I)cc(I)c(C(=O)O)c1I)Nc1c(I)cc(I)c(C(=O)O)c1I`, the max response in test [1] was -8.36%; in test [4] it was 0.931%. For the same molecule, the call in test [2], in test [3] and in test [5] was inactive.
`CCN(CC)CC(=O)Oc1ccc(NC(C)=O)cc1`: the max response in test [1] was -7.74%. In addition, the molecule was classed as inactive in test [2], in test [3], in test [4] and in test [5].
Regarding `CC(=O)N1CCN(c2ccc(O)cc2)CC1`, the max response was -1.56% in test [1] and -2.95% in test [2]. Besides, the outcome in test [3], in test [4] and in test [5] was inactive.
In the case of `COc1ccc2c(c1)c(CC(=O)OC/C=C(\C)CC/C=C(\C)CCC=C(C)C)c(C)n2C(=O)c1ccc(Cl)cc1`, the molecule was called inactive in test [1], in test [3] and in test [5]. Further, the max response in test [2] is -3.27%; in test [4], 4.12%.
Regarding `CCOCCn1c(C2CCN(CCc3ccc(C(C)(C)C(=O)O)cc3)CC2)nc2ccccc21`, the max response in test [1] is -0.215%; in test [2] it was -1.51%; in test [4] it was -0.532%. In addition, the result in test [3] and in test [5] was inactive.
Take `COc1ccccc1N1CCN(CC(O)COc2cc(OC)c(OC)c(OC)c2)CC1` (stereo unspecified): the molecule was classed as inactive in test [1], in test [3] and in test [5]. The max response in test [2] was 2.4%; in test [4] it was -5.07%.
With `COC(=O)c1cc(Cl)c(NC(C)=O)cc1OC`, the results for the max response in test [1] and in test [2] were 2.72% and -2.05%, respectively. Moreover, the molecule was classed as inactive in test [3], in test [4] and in test [5].
For the molecule `CCCCCCn1c(=O)c2c(ncn2C)n(C)c1=O`, the molecule was classed as inactive in test [1], in test [3] and in test [5]. In addition, the values for the max response in test [2] and in test [4] were -1.62% and 1.26%, respectively.
As for `O=C(O)c1[nH]n(-c2ccc(S(=O)(=O)O)cc2)c(=O)c1N=Nc1ccc(S(=O)(=O)O)cc1`, the values for the max response in test [1], in test [2] and in test [4] were 0.833%, 1.51% and -0.37%, respectively. Also, the molecule was called inactive in test [3] and in test [5].
`Nc1ccc2cc3ccc(N)cc3nc2c1`: the Potency in test [6] is 2820 nM (active).
Take `CC(C)(C)NCC(O)COc1ccccc1OCC1CCCO1` (stereo unspecified): the results for the max response in test [1] and in test [2] were -2.81% and -1.05%, respectively. Moreover, the outcome in test [4] was inactive.
On to `O=[N+]([O-])c1ccc(-c2nc(-c3ccc(F)cc3)c(-c3ccncc3)[nH]2)cc1`, for which the molecule was called inactive in test [1]. Further, the max response in test [3] is -22.5%.
For the molecule `CN1CC[C@H](c2c(O)cc(O)c3c(=O)cc(-c4ccccc4Cl)oc23)[C@H](O)C1`, the Potency in test [1] is 266 nM (active); in test [3] it was 750 nM (active).
Consider `CC(C)OC(=O)c1cc2c(OCC(O)CNC(C)(C)C)cccc2[nH]1` (stereo unspecified), for which the values for the max response in test [1], in test [3] and in test [7] were -22.1%, -9.3% and -5.12%, respectively.
Regarding `CCN1CCN(c2cc(-c3ccc(F)cc3)c3c(n2)CCCCCC3)CC1`, the values for the max response in test [1] and in test [3] were 3.32% and 0.965%, respectively. The result in test [4] was inactive.
In the case of `COc1cc2nc(Cl)nc(N)c2cc1OC`, the result in test [1] was inactive. The figures for the max response in test [3] and in test [4] were 0.108% and -0.129%, respectively.
For `CCCc1ccc(OCC(=O)N2CCN(C(=O)COc3ccc(CCC)cc3OC)CC2)c(OC)c1`, the max response in test [1] was -1.28%; in test [3], 5%; in test [4] it was 0.399%.
Consider `CCN1C(=O)c2ccccc2C1Nc1ccc(OCCN2CCCCC2)cc1` (stereo unspecified), for which the max response is -2.5% in test [1], -6.62% in test [3] and -13.7% in test [4]. Besides, the molecule was classed as inactive in test [7].
`C[C@@H]1C[C@H]2[C@@H]3CCC4=CC(=O)C=C[C@]4(C)[C@@]3(F)[C@@H](O)C[C@]2(C)[C@@]1(O)C(=O)COC(=O)c1ccncc1`: the max response in test [1] is -11%; in test [2] it was -6.52%; in test [4], -6.36%.
On to `CC1CC(=O)NN=C1c1ccc(NCC(C)(C)NCC(O)COc2cc(Cl)ccc2C#N)cc1` (stereo unspecified), for which the max response in test [1] was -11.5%; in test [3], -12.2%; in test [7], -1.42%; in test [4], -20.4%.
